Our source for the Potency values is PubChem BioAssay (NCATS).

One test deals with MCC-13. Put plainly: qHTS assay to identify novel small-molecules to repurpose for Merkel cell carcinoma treatment (AID 1296009). Note: nearly all actives have a fitted effect of over 60% in size. As to conditions: MCC and control cell lines, CellTiter-Glo viability, 72 h; series mostly up to 46 µM. The gist of the method: (§1)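 qHTS format: cells treated with library compounds in DMSO across 8 (NPC) or 11 (MIPE) concentrations. Readout after 72 hr at 37 degree celsius was CellTiter-Glo luminescence.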
A general note: Quantitative high-throughput screening tests each substance at several concentrations.

Another test concerns MCC-26. The test is described as above. To be noted: MCC and control cell lines, CellTiter-Glo viability, 72 h; series mostly up to 46 µM. The gist of the method: as §1
(Cellular ATP, detected with luciferase, serves as a proxy for viable cell number.)

Another test relates to MKL-1. The description is as above. As to conditions: MCC and control cell lines, CellTiter-Glo viability, 72 h; series mostly up to 46 µM. The gist of the method:
as §1

In another test the test system is MKL-2. The test is described as above. To be noted: MCC and control cell lines, CellTiter-Glo viability, 72 h; series mostly up to 46 µM. The essentials:
as §1

A further test has as its system UISO. Described as above. As to conditions: MCC and control cell lines, CellTiter-Glo viability, 72 h; series mostly up to 46 µM. The gist of the method: as §1
The test system of a further test is WaGa. The description is as above. To be noted: MCC and control cell lines, CellTiter-Glo viability, 72 h; series mostly up to 46 µM. The essentials:
as §1

The next test relates to C33A. The test is described as follows: Primary qHTS to identify gynecologic anti-cancer compounds using libraries of approved drugs and bioactive compounds (AID 1345084). Note: nearly all actives have a fitted effect of over 55% in size. As to conditions: Gynecologic cancer cell panel viability, ATPlite luminescence, 48 h; series mostly up to 57.5 µM. The gist of the method:
(§2)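 48 h compound exposure at 37 C, 5% CO2; five-point qHTS. ATPlite luminescence readout of cell ATP.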

For another test, the system named is CASKI. The description is as above. As to conditions: Gynecologic cancer cell panel viability, ATPlite luminescence, 48 h; series mostly up to 57.5 µM. The essentials:
as §2

The next test deals with CAOV3. The test is described as above. As to conditions: Gynecologic cancer cell panel viability, ATPlite luminescence, 48 h; series mostly up to 57.5 µM. The gist of the method: as §2

Several values for one entry are separate records, joined by “and”; a condition that tells them apart may be missing. Equal values may be shown once. Inconclusive results are not listed. Some structures have more than one record in an assay (separate samples or runs), and their calls can disagree. Activity calls are given as the source filed them. Calls come from the whole dose curve; as a rule, active = well fitted curve in the direction sought with a large enough effect; inconclusive = small, poorly fitted or top-dose-only effect, or another doubt; inactive = no such curve, though single readings can be large; an effect the other way counts as inactive or inconclusive. Non-standard residues stand in square brackets, D forms with d. Residues, ends and D or L forms follow the SMILES beside them. *: point of attachment. Sta = CC(C)C[C@H](N)[C@@H](O)CC(=O)O; Isovaleryl = CC(C)CC(=O)*
Potency is the fitted concentration of half-maximal effect.

Regarding `COc1cc2c(N3CCN(C(=O)Nc4ccc(OC(C)C)cc4)CC3)ncnc2cc1OCCCN1CCCCC1`, the Potency entry in the test with MCC-13, in the test with MCC-26, with MKL-1, with MKL-2, with UISO and in the test with WaGa was “inactive” each time. Further, the Potency result in the test with C33A and in the test on CASKI was “inactive” each time.
For the molecule `COc1ccc(C2(C#N)CCC(C(=O)O)CC2)cc1OC1CCCC1` (configuration not stated), the Potency result in the test on MCC-13, with MCC-26, in the test with MKL-1, with MKL-2, with UISO and with WaGa was “inactive” each time. Further, the Potency result in the test with C33A, in the test on CAOV3 and with CASKI was “inactive” in each case.
Consider `O=c1cc(N2CCOCC2)oc2c(-c3ccccc3)cccc12`, for which the Potency entry in the test on MCC-13, in the test on MCC-26, with MKL-1, in the test with MKL-2, with UISO and in the test on WaGa was “inactive” in each case.
`CCC[C@@H]1C[C@@H](C(=O)N[C@@H]([C@H]2O[C@H](SC)[C@H](O)[C@@H](O)[C@H]2O)[C@@H](C)O)N(C)C1`: the Potency result in the test with MCC-13, with MCC-26, in the test on MKL-1, with MKL-2, in the test with UISO and in the test with WaGa was “inactive” throughout. Moreover, the Potency result in the test with C33A, in the test with CAOV3 and in the test with CASKI was “inactive” in each case.
`CS(=O)(=O)OCCCCOS(C)(=O)=O`: the Potency result with MCC-13, in the test with MCC-26, in the test on MKL-1, in the test with MKL-2, in the test on UISO and in the test on WaGa was “inactive” each time. For the same molecule, the Potency entry in the test on C33A, in the test on CAOV3 and in the test on CASKI was “inactive” throughout.
As to `CC(C)CC(=O)N[C@H](C(=O)N[C@H](C(=O)N[C@@H](CC(C)C)[C@@H](O)CC(=O)N[C@@H](C)C(=O)N[C@@H](CC(C)C)[C@@H](O)CC(=O)O)C(C)C)C(C)C` (Isovaleryl-VV[Sta]A[Sta]-OH), the Potency result in the test on MCC-13, in the test with MCC-26, with MKL-1, with MKL-2, with UISO and with WaGa was “inactive” each time. Moreover, the Potency result in the test with C33A and in the test on CASKI was “inactive” in each case.
For the molecule `Cc1cc(O)c2c(c1)C(=O)c1cc(O)cc(O)c1C2=O`, the Potency entry in the test on MCC-13, in the test with MCC-26, with MKL-1, with MKL-2, in the test with UISO and with WaGa was “inactive” each time.
`C=CCc1cc(OC)c(O)c(C(=O)NCCO)c1`: the Potency result in the test on MCC-13, in the test on MCC-26, in the test on MKL-1, in the test with MKL-2, in the test on UISO and with WaGa was “inactive” in each case. Further, the Potency result in the test with C33A, in the test with CAOV3 and in the test with CASKI was “inactive” in each case.
As to `CC1(C)NC(=O)N(c2ccc([N+](=O)[O-])c(C(F)(F)F)c2)C1=O`, the Potency entry in the test on MCC-13, in the test on MCC-26, in the test on MKL-1, with MKL-2, in the test with UISO and in the test on WaGa was “inactive” throughout. In addition, the Potency entry in the test with C33A, in the test on CAOV3 and in the test on CASKI was “inactive” in each case.
Consider `C[C@@H](c1ncncc1F)[C@](O)(Cn1cncn1)c1ccc(F)cc1F`, for which the Potency result with MCC-13, in the test on MCC-26, in the test with MKL-1, in the test with MKL-2, in the test with UISO and in the test with WaGa was “inactive” throughout.
Consider `Cc1nccn1CC1CCc2c(c3ccccc3n2C)C1=O` (configuration not stated), for which the Potency entry with MCC-13, in the test with MCC-26, in the test on MKL-1, in the test with MKL-2, with UISO and in the test with WaGa was “inactive” each time. For the same molecule, the Potency entry in the test with C33A, in the test on CAOV3 and with CASKI was “inactive” throughout.
Turning to `Cc1c(OCC(F)(F)F)ccnc1CS(=O)c1nc2ccccc2[nH]1` (configuration not stated), the Potency entry with MCC-13, with MCC-26, with MKL-1, in the test on MKL-2, with UISO and in the test on WaGa was “inactive” in each case. Moreover, the Potency result in the test with C33A, in the test with CAOV3 and in the test on CASKI was “inactive” throughout.
Take `C[C@@H](N)C1CCC(C(=O)Nc2ccncc2)CC1` (some centres not stated): the Potency result in the test on MCC-13, in the test on MCC-26, in the test on MKL-1, in the test on MKL-2, in the test on UISO and in the test on WaGa was “inactive” each time.
Take `Nc1cc(C(Cl)=C(Cl)Cl)c(S(N)(=O)=O)cc1S(N)(=O)=O`: the Potency entry with MCC-13, with MCC-26, in the test with MKL-1, in the test on MKL-2, in the test on UISO and in the test with WaGa was “inactive” throughout. The Potency entry with C33A, with CAOV3 and with CASKI was “inactive” each time.
Regarding `COC(=O)C1=C(C)NC(C)=C(C(=O)OC(C)C)C1c1cccc2nonc12` (configuration not stated), the Potency result with MCC-13, in the test on MCC-26, in the test with MKL-1, with MKL-2, in the test on UISO and in the test on WaGa was “inactive” throughout. In addition, the Potency result in the test with C33A and in the test on CASKI was “inactive” throughout.
As to `Cc1cccc(CN2CCN(C(c3ccccc3)c3ccc(Cl)cc3)CC2)c1` (configuration not stated), the Potency result with MCC-13, in the test with MCC-26, in the test on MKL-1, in the test on MKL-2, with UISO and in the test with WaGa was “inactive” in each case. The Potency result in the test on C33A, in the test with CAOV3 and with CASKI was “inactive” in each case.
Take `CN(C)c1ccc2nc3ccc(=[N+](C)C)cc-3sc2c1`: the Potency is 7.43 µM (active) and 2.66 µM (active) in the test on MCC-13; 21.1 µM (active) in the test with MCC-26; 2.35 µM (active) and 841 nM (active) in the test with MKL-1; 4.69 µM (active) and 2.66 µM (active) with MKL-2; 3.32 µM (active) and 2.37 µM (active) with UISO; 1.87 µM (active) and 1.19 µM (active) with WaGa. Further, the Potency with C33A is 1.12 µM (active); with CAOV3, 3.98 µM (active); in the test on CASKI, 7.08 µM (active).
For `Cc1cc(C2CCCCC2)n(O)c(=O)c1`, the Potency with MCC-13 was 10.6 µM (active); in the test on MCC-26, 15 µM (active); with MKL-1, 2.11 µM (active) and 10.5 µM (active); in the test on MKL-2, 1.88 µM (active) and 11.8 µM (active); with UISO, 2.66 µM (active) and 13.2 µM (active); in the test on WaGa it was 1.88 µM (active) and 11.8 µM (active). In the test with C33A, the Potency is 15.8 µM (active). Further, the Potency entry in the test on CASKI was “inactive”.
Consider `O=C(O)c1cccc(-c2noc(-c3ccccc3F)n2)c1`, for which the Potency result in the test with MCC-13, in the test on MCC-26, with MKL-1, in the test on MKL-2, in the test with UISO and with WaGa was “inactive” each time. The Potency in the test on C33A was 11.2 µM (active) and 12.6 µM (active); in the test with CAOV3 it was 10 µM (active) and 11.2 µM (active); with CASKI it was 11.2 µM (active) and 14.1 µM (active).
Consider `Cc1ccc(Nc2nccc(N(C)c3ccc4c(C)n(C)nc4c3)n2)cc1S(N)(=O)=O`, for which the Potency entry in the test with MCC-13, in the test with MCC-26, in the test on MKL-1, in the test on MKL-2, in the test on UISO and in the test on WaGa was “inactive” each time. The Potency result in the test with C33A, in the test with CAOV3 and in the test on CASKI was “inactive” throughout.
For `c1ccc2[nH]c(-c3cscn3)nc2c1`, the Potency entry in the test on MCC-13, in the test on MCC-26, with MKL-1, with MKL-2, in the test on UISO and in the test on WaGa was “inactive” in each case. In addition, the Potency result in the test with C33A is “inactive”.
As for `Cc1ccc(S(=O)(=O)NC(=O)NN2CC3CCCC3C2)cc1` (configuration not stated), the Potency result in the test with MCC-13, in the test with MCC-26, with MKL-1, in the test with UISO, in the test with WaGa and with C33A was “inactive” each time. In the test with CASKI, the Potency result is “inactive”. For the same molecule, in the test with MKL-2, the Potency entry was “inactive and 26.4 µM (active)”.
Turning to `N=C(N=C(N)N)N1CCOCC1`, the Potency result in the test with MCC-13, with MCC-26, in the test on MKL-1, in the test with MKL-2, in the test on UISO and with WaGa was “inactive” in each case. The Potency result with C33A and in the test on CASKI was “inactive” each time.
